The list is not random: actives were taken first. Their share in the collection is about 6%.
Luciferase inh = firefly luciferase inhibition | AID 411 | purified firefly luciferase, luminescence, 8 min | 72,000 compounds, 2.2% hits | Potency, µM (series often up to 57.1 µM), for inactives: at the highest dose activity change, negative = inhibition, hits mostly inhibitors; also: nearly all actives have a fitted effect of over 40% in size
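Titration-based qHTS; buffer 50 mM imidazole pH 7.2, 50 mM KCl, 7 mM MgCl2, 10 uM ATP, 0.01% Tween 20, 0.05% BSA; luciferase/luciferin detector mix added after compound; 8 min, ambient; luminescence.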
PK Bst = alters activity of Bacillus stearothermophilus pyruvate kinase; purified pyruvate kinase, luminescence ATP production; ribose 5-phosphate activator present at AC10; Potency, µM; 51,000 compounds, 1.2% hits; AID 361; in the data active = potency below about 11 µM; inconclusive = mostly about 12 µM to 25 µM;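 the screen sought inhibitors and activators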;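 also: scaled between full activation by ribose 5 phosphate and full inhibition by luteolin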
DNA Pol III inh = DNA polymerase III holoenzyme inhibition | 71,000 compounds, 0.25% hits | Potency, µM (top dose mostly 57.1 µM), inactives show at the top dose activity change, negative = inhibition | AID 603 | reconstituted DNA polymerase III holoenzyme replication, biochemical
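Reconstituted *E. coli* holoenzyme (0.35 nM Pol III, 1 nM beta, 154 nM SSB, 2 nM primase) was preincubated with compound for 15 min at RT. Synthesis on 1.4 nM ssM13Gori ran 35 min, then was stopped with PicoGreen/EDTA and read as dsDNA fluorescence.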
ERK AVP inh = inhibitors of vasopressin-stimulated ERK signaling pathway. HEK293-V1b, vasopressin-stimulated pERK AlphaScreen. Potency, µM (highest dose often 57.5 µM), for inactives: top-dose activity, negative = inhibition, hits mostly inhibitors. AID 995. 72,000 compounds, 0.99% hits; also: nearly all actives have a fitted effect of over 55% in size
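HEK293 cells stably expressing V1b receptor, preincubated 30 min at 37 °C with compound, then stimulated 5 min with 25 nM vasopressin. Phospho-ERK by AlphaScreen SureFire after 5 h RT; normalized to DMSO and vasopressin; AC50 by Hill fit.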
ALOX15 inhib = inhibitors of human 15-lipoxygenase (ALOX15); P16050; purified 15hLO-1, xylenol orange hydroperoxide absorbance; Potency, µM (doses to about 57.1 µM), for the others: top-dose activity change, negative = inhibition, most hits filed as inhibitors; 74,000 compounds, 1.4% hits; AID 887; also: nearly all actives have a fitted effect of over 55% in size
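Inhibition is scored from a chromogenic endpoint. After 15 min enzyme-compound contact, arachidonic acid (50 uM final) reacts 6 min with 40 nM 15hLO-1 at room temperature, then Fe-XO reagent is added for 30 min and absorbance ratio recorded.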
Tau filament bind = binders of human tau filaments; Potency, µM (top dose mostly 57.1 µM), for the others: at the top dose activity change, negative = inhibition; P10636; recombinant tau filaments, thioflavin S fluorescence, 15 h; filaments grown with octadecylsulfate alongside compound; 71,000 compounds, 2% hits;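 also: actives lower thioflavin S fluorescence by blocking filaments or displacing dye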
Target sequence (P10636 whole entry, looked up): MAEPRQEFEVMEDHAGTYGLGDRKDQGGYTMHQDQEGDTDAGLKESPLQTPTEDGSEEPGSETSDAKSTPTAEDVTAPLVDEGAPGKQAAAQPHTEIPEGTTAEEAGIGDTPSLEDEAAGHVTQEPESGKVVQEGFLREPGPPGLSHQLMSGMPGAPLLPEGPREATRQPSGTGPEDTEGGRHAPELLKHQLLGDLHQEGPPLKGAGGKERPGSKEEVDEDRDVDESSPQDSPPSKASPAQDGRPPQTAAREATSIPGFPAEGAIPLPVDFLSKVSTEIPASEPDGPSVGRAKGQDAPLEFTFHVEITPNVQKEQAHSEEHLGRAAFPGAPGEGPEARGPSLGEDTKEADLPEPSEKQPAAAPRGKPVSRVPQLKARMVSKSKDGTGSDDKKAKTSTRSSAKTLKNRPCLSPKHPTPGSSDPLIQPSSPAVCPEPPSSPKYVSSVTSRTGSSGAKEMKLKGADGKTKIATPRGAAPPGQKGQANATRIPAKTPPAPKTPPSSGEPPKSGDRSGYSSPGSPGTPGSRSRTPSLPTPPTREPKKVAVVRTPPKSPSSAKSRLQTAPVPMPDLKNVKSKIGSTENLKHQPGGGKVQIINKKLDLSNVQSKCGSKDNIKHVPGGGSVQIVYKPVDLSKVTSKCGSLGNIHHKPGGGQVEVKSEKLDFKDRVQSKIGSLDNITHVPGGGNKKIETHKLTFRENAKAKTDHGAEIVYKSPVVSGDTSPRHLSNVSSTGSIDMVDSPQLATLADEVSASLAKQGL
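Recombinant tau protein (human, 1 uM final) plus 30 uM ODS in HEPES pH 7.4 with NaCl, DTT and thioflavine S. Compound present from the start; fluorescence at 510 nm after 15 h, 37 C.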
* marks the source's active call; other numbers are inactive results; i = inactive; ? = inconclusive; · = not tested or not shown; [ ] = remark or other dose. Unless noted, calls follow the shape of the dose curve; as a rule, active = well fitted curve in the direction sought with a large enough effect; inconclusive = small, poorly fitted or top-dose-only effect, or another doubt; inactive = no such curve, though single readings can be large; an effect the other way counts as inactive or inconclusive. Unless noted, % is scaled to controls: 0 for no effect and ±100 for the full control effect; potency is read from the fitted curve at half-maximal effect.

SMILES | Luciferase inh | PK Bst | DNA Pol III inh | ERK AVP inh | ALOX15 inhib | Tau filament bind
CCn1c(C)cc(=S)c2ccccc21 | -1% | >57 | -7% | 24% | -26% | 5µM*
COc1cc2c(cc1OC)-c1cc(N3CCCCCC3)nc(=O)n1CC2 | 1% | >57 | -7% | ? | 15% | 33%
COc1ccccc1N1CCN(c2ccc(-c3ccccc3)nn2)CC1 | 0.63µM* | 1.6* | -8% | -2% | -8% | ?
CNc1nc(-c2ccccc2C)nc2ccccc12 | -14%[2.29 µM] | · | -7% | 10% | ? | -4%
CCCOC(=O)c1ccc(NC(=O)c2cnccn2)cc1 | -6% | >57 | -4% | 23% | 1% | -16%
COCCNc1nc(-c2c(C)noc2C)nc2ccccc12 | 1%[2.29 µM] | · | -2% | -14% | 7% | -2%
CC(=O)N[C@H](Cc1ccc(O)cc1)C(=O)O | 1%[11.4 µM] | · | 18%[11.4 µM] | -12%[11.5 µM] | 9%[11.4 µM] | -9%[11.4 µM]
O=C(N/N=C1/C[C@@H](O)[C@@H](O)[C@@H]2[C@@H]3C(=O)N(C[C@@H]4CCCO4)C(=O)[C@H]3CC[C@@H]12)OCc1ccccc1 | 0%[11.4 µM] | · | · | -3%[11.5 µM] | 1%[11.4 µM] | ·
COc1ccc2cc1Oc1ccc(cc1)C[C@@H]1c3c(cc(OC)c4c3Oc3cc5c(cc3O4)CCN[C@H]5C2)CCN1C | 4%[11.4 µM] | · | -4%[11.4 µM] | -18%[11.5 µM] | 3%[11.4 µM] | 40%[11.4 µM]
CCOc1ccc(-c2cc(CCCC(=O)NCCCOC)no2)cc1 | 16µM* | · | 0% | 2% | 17% | 16%
O=c1cc(-c2ccccc2)oc2c(O)c(O)ccc12 | · | · | · | ? | 5µM* | ·
COc1cc(C2NC(=O)NC(c3ccccc3)=C2C(C)=O)ccc1OCC(=O)O (configuration not stated) | -8% | i | -4% | -4% | 7.9µM* | 47%
CCOC(=O)C(=O)C1(C(=O)OCC)Oc2cc(OC)cc(OC)c2C(=O)C1c1ccccc1 (configuration not stated) | · | · | · | 10% | -2% | ·
COc1cccc(C2CC(c3ccccc3Cl)Nc3ncnn32)c1 (configuration not stated) | 1% | 8.4* | 1% | -3% | 10% | -10%
CCCN(CCC)c1ncnc2c1cnn2-c1ccc(OC)cc1 | 16µM* | ? | -3% | 6% | -3% | 14%
O=C1CC(=O)N(Cc2ccco2)C(=O)N1 | -1% | >57 | 16µM* | -10% | -17% | 13%
C[C@H](c1ccccc1)N1C(=O)[C@H]2[C@@H]3[C@H](O)[C@H](O)CC(=O)[C@H]3CC[C@H]2C1=O | 1%[11.4 µM] | · | · | -8%[11.5 µM] | 7%[11.4 µM] | ·
CNc1ccc(O)cc1 | · | · | -16% | -11% | ? | 20µM*
CN1CCN(C(=O)c2ccc(Cl)c(S(=O)(=O)N3CCCCC3)c2)CC1 | 0% | · | -4% | -5% | -14% | -6%
O=C(Nc1cccnc1)C1CCCN1S(=O)(=O)c1ccc(Cl)c(Cl)c1 (configuration not stated) | 2% | 4.7* | -3% | -3% | -3% | -1%
CC(=O)Oc1ccc(/C=C\C(=O)C[C@@H]2O[C@@H](Oc3cc(OC(C)=O)c4c(c3)O[C@@H](c3ccc(OC(C)=O)cc3)CC4=O)[C@H](OC(C)=O)[C@H](OC(C)=O)[C@@H]2OC(C)=O)cc1 | 4%[11.4 µM] | · | -4% | · | · | ?
Cc1cc(NCCCn2ccnc2)n2ncc(-c3ccccc3)c2n1 | 1.6µM* | 2* | -7% | 0% | 17% | -18%
Cc1ccccc1-c1noc(-c2ccccc2C(=O)N2CCCC2)n1 | 0% | >57 | -7% | 0% | -1% | 6%
CN1[C@@H]2CC(OC(=O)[C@@H](CO)c3ccccc3)C[C@H]1[C@H]1O[C@H]12 (some centres not stated) | 2% | · | -3% | 5% | 9% | -2%
CCC(=O)Nc1ccc2c(c1)C(=O)N(C1CCCCC1)C2=O | 1% | >57 | -6% | 7% | 2% | 1%

High-throughput results from PubChem.
